Records with an inconclusive call do not appear. Calls of active or inactive are those of the source. Unless noted, calls follow the shape of the dose curve; as a rule, active = well fitted curve in the direction sought with a large enough effect; inconclusive = small, poorly fitted or top-dose-only effect, or another doubt; inactive = no such curve, though single readings can be large; an effect the other way counts as inactive or inconclusive.
Columns and labels:
[1] = P-glycoprotein substrates identified in KB-8-5-11 adenocarcinoma cell line, qHTS therapeutic library screen (AID 1346987); also: nearly all actives have a fitted effect of over 65% in size; also: potency is read from the fitted curve at half-maximal effect
Outline: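 KB-8-5-11: colchicine-selected sub-line of KB-3-1 over-expressing P-gp; assay medium lacked colchicine. 72 h drug exposure at 37 degree C, CellTiter-Glo.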

[2] = system: Zika virus NS2B-NS3 protease (unlinked complex); assay: Primary screen GU Rhodamine qHTS for Zika virus inhibitors: Unlinked NS2B-NS3 protease assay (AID 1347159); also: % is scaled to controls: 0 for no effect and ±100 for the full control effect; nearly all actives have a fitted effect of over 60% in size
Outline: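 Noncovalent NS2B hydrophilic domain/NS3 protease complex (25 nM final) in 10 mM Tris-HCl pH 8.0, 0.01% Tween 20, preincubated 15 min with compounds (up to 114 microM), then 1.5 microM Rhodamine110 substrate. Fluorescence change over 15 min fitted to 4-parameter Hill.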

[3] = Primary qHTS for inhibitors of nuclear receptor binding SET domain protein 2 (NSD2) in an isogenic RCH-ACV NSD2 p.E1099K mutant (9B) (AID 1645876); also: nearly all actives have a fitted effect of over 70% in size; also: potency is read from the fitted curve at half-maximal effect
[4] = Primary qHTS for inhibitors of nuclear receptor binding SET domain protein 2 (NSD2) in an RCH-ACV wild type WT cells (2C) (AID 1645877); also: nearly all actives have a fitted effect of over 70% in size; also: potency is read from the fitted curve at half-maximal effect
CRL-7250 [5] = assay: Cytotoxic Profiling of Annotated Libraries Using Quantitative High-Throughput Screening (AID 1296008); conditions: Five cell lines viability, CellTiter-Glo ATP luminescence, 48-72 h; max response: hits give low values; also: nearly all actives have a fitted effect of over 60% in size; also: potency is read from the fitted curve at half-maximal effect; as to max response: % is scaled to controls: 0 for no effect and ±100 for the full control effect
Outline: (§1)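 Cells exposed to compounds for 48 or 72 hr at 37 degrees Celsius. Viability read as ATP-coupled luminescence with CellTiter-Glo after 10 min at room temperature.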

KB-3-1 = assay: as above; conditions: Five cell lines viability, CellTiter-Glo ATP luminescence, 48-72 h; max response: hits give low values
Outline: as §1

SKOV3 = assay: Primary qHTS to identify gynecologic anti-cancer compounds using libraries of approved drugs and bioactive compounds (AID 1345084); conditions: Gynecologic cancer cell panel viability, ATPlite luminescence, 48 h; series mostly up to 57.5 µM; also: nearly all actives have a fitted effect of over 55% in size; also: potency is read from the fitted curve at half-maximal effect
Outline: (§2)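 48 h compound exposure at 37 C, 5% CO2; five-point qHTS. ATPlite luminescence readout of cell ATP.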

NIH3T3 = assay: qHTS assay to identify novel small-molecules to repurpose for Merkel cell carcinoma treatment (AID 1296009); conditions: MCC and control cell lines, CellTiter-Glo viability, 72 h; at 44.8 µM (top of the series) unless noted; also: nearly all actives have a fitted effect of over 60% in size
Outline: (§3)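 Cells were incubated with compound for 72 hr at 37 degree celsius before CellTiter-Glo addition. Luminescence was normalized with no-cell wells as full cytotoxicity and DMSO as baseline.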

HeLa = assay: Primary qHTS to identify gynecologic anti-cancer compounds using libraries of approved drugs and bioactive compounds (AID 1345084); conditions: Gynecologic cancer cell panel viability, ATPlite luminescence, 48 h; series mostly up to 57.5 µM; also: nearly all actives have a fitted effect of over 55% in size; also: potency is read from the fitted curve at half-maximal effect
Outline: as §2

HACAT = assay: qHTS assay to identify novel small-molecules to repurpose for Merkel cell carcinoma treatment (AID 1296009); conditions: MCC and control cell lines, CellTiter-Glo viability, 72 h; at 44.8 µM (top of the series) unless noted; also: nearly all actives have a fitted effect of over 60% in size
Outline: as §3

[6] = P-glycoprotein substrates identified in KB-3-1 adenocarcinoma cell line, qHTS therapeutic library screen (AID 1346986); also: nearly all actives have a fitted effect of over 60% in size
Outline: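 Compounds were tested in dose-response against KB-3-1 and KB-8-5-11 cells at 37 degree C for 72 h, and viability was measured by luminescence. AC50 values came from curve fitting with class-based activity calls.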

[7] = biological target: Cytochrome P450 2D6 (Homo sapiens) (UniProt P10635); assay: Cytochrome P450 family 2 subfamily D member 6 (CYP2D6) small molecule antagonists: luciferase biochemical (cell-free) qHTS assay (AID 1645840; active = well fitted curve in the direction sought with a large enough effect in the repeat runs; an effect the other way counts as inactive or inconclusive; also: potency is read from the fitted curve at half-maximal effect; nearly all actives have a fitted effect of over 55% in size)
Chain of Cytochrome P450 2D6 (Homo sapiens) (P10635 whole entry, looked up): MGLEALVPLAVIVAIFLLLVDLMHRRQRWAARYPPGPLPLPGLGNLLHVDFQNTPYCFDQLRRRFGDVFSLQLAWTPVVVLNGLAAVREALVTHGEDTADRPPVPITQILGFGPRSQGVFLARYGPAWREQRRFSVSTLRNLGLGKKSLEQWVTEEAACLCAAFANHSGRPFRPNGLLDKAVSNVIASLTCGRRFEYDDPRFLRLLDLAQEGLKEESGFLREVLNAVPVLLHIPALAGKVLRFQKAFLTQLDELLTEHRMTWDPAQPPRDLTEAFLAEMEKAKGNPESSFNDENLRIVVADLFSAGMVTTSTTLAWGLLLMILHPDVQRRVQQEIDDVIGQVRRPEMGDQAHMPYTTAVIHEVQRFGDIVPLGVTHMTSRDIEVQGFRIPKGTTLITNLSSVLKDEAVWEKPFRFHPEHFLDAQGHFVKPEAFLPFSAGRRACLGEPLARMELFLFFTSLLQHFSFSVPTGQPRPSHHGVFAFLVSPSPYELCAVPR
Outline: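 P450-Glo luminescent screen: recombinant CYP2D6 enzyme–proluciferin substrate mix preincubated with compound 10 min at room temperature, then NADPH regeneration added for 1 h at room temperature. Detection reagent added for 20 min; luciferin light read as relative luminescence units.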

HEK293 = assay: Cytotoxic Profiling of Annotated Libraries Using Quantitative High-Throughput Screening (AID 1296008); conditions: Five cell lines viability, CellTiter-Glo ATP luminescence, 48-72 h; max response: hits give low values; also: nearly all actives have a fitted effect of over 60% in size; also: potency is read from the fitted curve at half-maximal effect; as to max response: % is scaled to controls: 0 for no effect and ±100 for the full control effect
Outline: as §1

[8] = biological target: Cytochrome P450 2C9 (Homo sapiens) (UniProt P11712); assay: Cytochrome P450 family 2 subfamily C member 9 (CYP2C9) small molecule antagonists: luciferase biochemical (cell-free) qHTS assay (AID 1645842; active = well fitted curve in the direction sought with a large enough effect in the repeat runs; an effect the other way counts as inactive or inconclusive; also: nearly all actives have a fitted effect of over 55% in size; also: potency is read from the fitted curve at half-maximal effect)
Chain of Cytochrome P450 2C9 (Homo sapiens) (P11712 whole entry, looked up): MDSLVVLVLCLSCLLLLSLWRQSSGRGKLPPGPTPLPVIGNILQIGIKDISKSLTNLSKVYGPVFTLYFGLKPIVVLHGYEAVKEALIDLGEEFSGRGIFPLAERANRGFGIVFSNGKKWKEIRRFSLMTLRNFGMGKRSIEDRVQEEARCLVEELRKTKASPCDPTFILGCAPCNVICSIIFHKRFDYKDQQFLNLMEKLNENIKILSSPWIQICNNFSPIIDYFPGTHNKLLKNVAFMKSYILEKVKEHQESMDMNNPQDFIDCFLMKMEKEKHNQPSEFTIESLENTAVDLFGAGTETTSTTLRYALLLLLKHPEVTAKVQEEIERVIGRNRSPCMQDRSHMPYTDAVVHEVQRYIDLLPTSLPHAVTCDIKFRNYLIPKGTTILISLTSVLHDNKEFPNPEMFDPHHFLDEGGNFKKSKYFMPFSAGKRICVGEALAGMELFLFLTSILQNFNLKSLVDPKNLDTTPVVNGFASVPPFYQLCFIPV
Outline: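 Luminescence, after 20 min with luciferin detection reagent, reflected CYP2C9 turnover during a 1 h NADPH-driven reaction at 37C. Enzyme-substrate mix contained 0.4% bovine serum albumin and was preincubated with compound 10 min at room temperature.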

CRL-7250 [9] = assay: qHTS assay to identify novel small-molecules to repurpose for Merkel cell carcinoma treatment (AID 1296009); conditions: MCC and control cell lines, CellTiter-Glo viability, 72 h; series mostly up to 92 µM; also: nearly all actives have a fitted effect of over 60% in size
Outline: as §3

C=C[C@H]1CN2CCC1C[C@H]2[C@H](O)c1ccnc2ccccc12 (stereo partly specified)
inactive: Potency [1] | Potency [2] | Potency [3] | Potency [4] | max response (CRL-7250 [5]) -4.97% | max response (KB-3-1) 2.39% | Potency (SKOV3)

CC(=O)C1CCC2C3CCC4C[C@@H](O)CCC4(C)C3CCC12C (stereo partly specified)
inactive: Potency [2] | max response (CRL-7250 [5]) 3.25% | max response (KB-3-1) 0.129% | outcome (NIH3T3)

CC[C@@H]1C[C@H]2CC[C@H](O2)[C@H](C)C(=O)O[C@@H](C)C[C@@H]2CC[C@@H](O2)[C@@H](C)C(=O)O[C@H](C)C[C@H]2CC[C@H](O2)[C@H](C)C(=O)O[C@@H](C)C[C@@H]2CC[C@@H](O2)[C@@H](C)C(=O)O1
active: Potency [1] 1220 nM | Potency [3] 21.6 nM | Potency [4] 24.2 nM | Potency (CRL-7250 [5]) 432 nM | Potency (KB-3-1) 96.8 nM | Potency (HeLa) 562 nM | Potency (SKOV3) 562 nM

C[C@]12CC[C@@H](O[C@@H]3O[C@H](CO)[C@@H](O)[C@H](O)[C@H]3O)C[C@@]1(O)CCC1C2CC[C@]2(C)[C@@H](C3=CC(=O)OC3)CC[C@]12O (stereo partly specified)
inactive: Potency [2] | outcome (NIH3T3) inactive [at 17.4 µM]
active: Potency [1] 159 nM | Potency [3] 79.6 nM | Potency [4] 112 nM | Potency (CRL-7250 [5]) 126 nM | Potency (KB-3-1) 200 nM | Potency (HeLa) 398 nM | Potency (SKOV3) 355 nM

CC1=CC2/C=C(\C)CCC(O)C(O)/C=C/C(=O)OC23C(=O)NC(CC(C)C)C3C1C (stereo unspecified)
inactive: Potency [1] | max response (CRL-7250 [5]) -26.9% | max response (KB-3-1) 9.99% | outcome (HACAT) inactive [at 17.4 µM] | Potency (HeLa)
active: Potency [3] 8930 nM

Cc1cccc(NC(=O)NC2N=C(c3ccccc3)c3ccccc3N(CC(=O)c3ccccc3C)C2=O)c1 (stereo unspecified)
inactive: Potency [1] | max response (CRL-7250 [5]) 0.833% | max response (KB-3-1) 7.53% | outcome (HACAT) | outcome (NIH3T3) | Potency (HeLa) | Potency (SKOV3)

CCCN(CCC)CCc1ccc(OC)c(OCCc2ccccc2)c1
active: Potency [7] 213 nM
inactive: Potency [6] | Potency [1] | Potency [2] | max response (CRL-7250 [5]) 3.48% | outcome (KB-3-1) | Potency (HeLa) | Potency (SKOV3)

COC1CC(OC2CCC3(C=O)C(CCC4C3CCC3(C)C(C5=CC(=O)OC5)CCC43O)C2)OC(C)C1O (stereo unspecified)
active: Potency [1] 178 nM | Potency [3] 79.6 nM | Potency [4] 126 nM | Potency (HEK293) 112 nM | Potency (KB-3-1) 252 nM | Potency (HeLa) 224 nM | Potency (SKOV3) 199 nM

Cc1ccc(Cn2nc(C(=O)N[C@@H]3C(C)(C)[C@@H]4CC[C@@]3(C)C4)cc2-c2ccc(Cl)c(C)c2)cc1
active: Potency [8] 2680 nM
inactive: Potency [1] | Potency [3] | Potency [4] | max response (CRL-7250 [5]) 0.138% | max response (KB-3-1) 0.44% | Potency (SKOV3)

CC[C@@H]1/C=C/C=C/C[C@H](C)C(O)[C@](C)(O)C(=O)[C@H](C)C(O)[C@H](C)C(=O)[C@H](C)[C@@H](O)[C@H](C)/C=C/C(=O)O[C@H]2[C@@H](C)[C@@H](CC1)O[C@]1(O[C@H](C[C@H](C)O)[C@H](C)CC1=O)[C@@H]2C (stereo partly specified)
active: Potency [3] 123 nM | Potency [4] 138 nM | Potency (HEK293) 17.4 nM | Potency (KB-3-1) 49.1 nM

C[C@@H]1O[C@@H](O[C@H]2CC[C@@]3(C)C(CC[C@@H]4C3CC[C@]3(C)[C@@H](C5=CC(=O)OC5)CC[C@]43O)C2)[C@H](O)[C@H](O)[C@H]1O (stereo partly specified)
inactive: Potency [2]
active: Potency [1] 709 nM | Potency [3] 200 nM | Potency [4] 632 nM | Potency (HEK293) 632 nM | Potency (KB-3-1) 796 nM | Potency (HeLa) 2000 nM | Potency (SKOV3) 2000 nM

CCOC(=O)c1ccc(-c2ccc(OC(=O)N(C)Cc3cccc(-c4ccncc4)c3)cc2)cc1
active: Potency [7] 6740 nM | Potency [8] 952 nM | Potency (HEK293) 9200 nM
inactive: Potency [1] | Potency [2] | Potency [3] | Potency [4] | max response (KB-3-1) 1.19% | Potency (HeLa) | Potency (SKOV3)

CN1CN(c2ccccc2)C2(CCN(CCCC(=O)c3ccc(F)cc3)CC2)C1=O
inactive: max response (KB-3-1) -4.39% | Potency (HeLa) | Potency (SKOV3)
active: Potency [3] 23000 nM | Potency [4] 25800 nM | Potency (HEK293) 14600 nM

CO[C@H]1C[C@H](O[C@H]2CC[C@]3(CO)[C@H]4CC[C@]5(C)[C@@H](C6=CC(=O)OC6)CC[C@]5(O)[C@@H]4CC[C@]3(O)C2)O[C@H](C)[C@H]1O
inactive: Potency [2]
active: Potency [1] 22.4 nM | Potency [3] 50.2 nM | Potency [4] 79.6 nM | Potency (CRL-7250 [5]) 70.9 nM | Potency (KB-3-1) 224 nM | Potency (HeLa) 199 nM | Potency (SKOV3) 158 nM

COc1ccc2[nH]c(-c3ccccc3)c(CCN(C)C)c2c1
active: Potency [8] 16900 nM
inactive: Potency [1] | Potency [2] | outcome (CRL-7250 [5]) | Potency (CRL-7250 [9]) | outcome (HACAT) | Potency (HeLa) | Potency (SKOV3)

CCOC(=O)Nc1ccc(NCc2c(C)cc(C)cc2C)cc1N
active: Potency [7] 2130 nM | Potency [3] 18300 nM | Potency [4] 9160 nM
inactive: Potency [2] | Potency [8] | outcome (CRL-7250 [5]) | Potency (CRL-7250 [9]) | Potency (SKOV3)

COC(=O)[C@@]1(C)C(=O)C=C[C@]2(C)c3c(O)cc(C(C)C)cc3[C@H](O)[C@@H](OC(C)=O)C12 (stereo partly specified)
inactive: Potency [1] | Potency [2] | outcome (CRL-7250 [5]) | Potency (CRL-7250 [9]) | outcome (HACAT) inactive [at 17.4 µM] | Potency (HeLa) | Potency (SKOV3)

Source: PubChem BioAssay (NCATS)
